Results from the supplement of paper PMC12669032.
Values joined by “and” are separate entries in the source; they are usually repeats but may differ in a detail not shown here. Equal entries are not always repeated. Unmarked numbers belong to inactive results.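 Rule for the calls: active = AUC reduced over 20% with Padj below 0.05 in at least 2 of 3 replicates; inactive = otherwise.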

Tests used:
[1] = tested on: Roseburia intestinalis; test: growth AUC relative to DMSO control (median of replicates) (fraction); higher = more growth (less inhibition), active = hit call of the paper; details: 20 µM; 24 h
How it was run: (§1)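 Gut bacterial monocultures were grown anaerobically at 37 °C in mGAM, starting at OD600 0.05, with 20 µM compound (1% DMSO) in round-bottom 96-well plates under pierced gas-permeable seals. OD600 was read hourly for 24 h. Area under the growth curve (minimum OD set to 0) was normalised to the plate median of DMSO controls, or to row and column medians on the industrial chemical plate. The value is the median of three biological replicates grown on separate days.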

[2] = tested on: Streptococcus salivarius; test: as above; details: 20 µM; 24 h
How it was run: as §1

Compound | growth AUC [1] | growth AUC [2]
COC(=O)/C=C(/C)OP(=O)(OC)OC | 1.02 and 0.985 | 0.944 and 1
CCOP(=S)(OCC)SCSc1ccc(Cl)cc1 | 0.939 | 1.03
COC(=O)C(C)N(C(=O)c1ccco1)c1c(C)cccc1C (centres undefined) | 0.97 | 0.942
COCCOC(=O)C(C#N)(C(=O)c1ccccc1C(F)(F)F)c1ccc(C(C)(C)C)cc1 (centres undefined) | 1.02 | 0.917
CCC(C)n1c(=O)[nH]c(C)c(Br)c1=O (centres undefined) | 0.975 | 0.901
Cc1cc(Cl)ccc1OC(C)C(=O)O (centres undefined) | 1.03 | 1.01
CC1=C(C(=O)Nc2ccccc2)SCCO1 | 1.08 | 1.08
C=CC(N)=O | 1.01 | 1.01
CCOP(=S)(OCC)SCS(=O)(=O)C(C)(C)C | 1.02 | 0.984
COP(=S)(NC(C)C)Oc1ccc(C)cc1[N+](=O)[O-] (centres undefined) | 1.01 | 1.02
S=C1NCCN1 | 1.01 | 0.992
CC(C)C1(C)N=C(c2ncccc2C(=O)O)NC1=O (centres undefined) | 0.97 | 0.931
Cc1ccccc1CO[C@@H]1C[C@@]2(C(C)C)CC[C@]1(C)O2 (mixture of isomers) | 0.978 | 0.97
CCOCCN(C(=O)CCl)C(=C(C)C)c1ccccc1 | 1.03 | 0.993
CCOC(=O)c1ccccc1S(=O)(=O)NC(=O)Nc1nc(Cl)cc(OC)n1 | 1.01 | 0.972
COP(=S)(OC)Oc1ccc(Sc2ccc(OP(=S)(OC)OC)cc2)cc1 | 1.03 | 1.01
OCC(O)CCl (centres undefined) | 1.02 | 1
CCC(C)(NC(=O)c1cc(Cl)c(C)c(Cl)c1)C(=O)CCl (centres undefined) | 0.964 | 0.945
C[C@@H](Oc1ccc(Oc2ccc(C(F)(F)F)cn2)cc1)C(=O)O | 0.99 | 1.05
c1ccc2c(c1)-c1cccc3cccc-2c13 | 0.956 | 0.972
COC(=O)COc1ccc(Cl)cc1Cl | 0.943 | 0.937
CCC1(C(=O)NC(C)c2ccc(Cl)cc2)C(C)C1(Cl)Cl (centres undefined) | 0.888 | 0.97
COC(=O)N(C(=O)N1CO[C@@]2(C(=O)OC)Cc3cc(Cl)ccc3C2=N1)c1ccc(OC(F)(F)F)cc1 | 0.907 | 0.873
CC(C)CC(C)c1sccc1NC(=O)c1cn(C)nc1C(F)(F)F (centres undefined) | 0.998 | 0.984
COc1nn(CSP(=S)(OC)OC)c(=O)s1 | 1.06 | 0.985
CCOC(=O)C(SP(=S)(OC)OC)c1ccccc1 (centres undefined) | 1.03 | 1

Compound | growth AUC [1] | growth AUC [2]
Cc1cc(C)nc(NC(=O)NS(=O)(=O)c2ccccc2C(=O)OC2COC2)n1 | 0.985 | 0.909
COC(=O)[C@@H](C)N(C(=O)Cc1ccccc1)c1c(C)cccc1C | 1.01 | 0.958
CC(=NCc1ccc(Cl)nc1)NC#N | 0.997 | 1
Clc1ccc(Cl)c(Cl)c1Cl | 0.999 | 1.04
CCOC(=O)Nc1cccc(OC(=O)Nc2ccccc2)c1 | 1.01 | 1.02
O=S(=O)(c1ccc(Cl)cc1)c1cc(Cl)c(Cl)cc1Cl | 0.989 | 0.999
O=C(NC(=O)c1c(F)cccc1F)Nc1ccc(CO/N=C(\c2ccc(Cl)cc2)C2CC2)cc1 | 0.968 | 0.996
CCCCC(CC)COC(=O)c1ccccc1C(=O)OCC(CC)CCCC (centres undefined) | 0.971 | 0.967
O=S(=O)(Oc1ccc(Cl)cc1)c1ccc(Cl)cc1 | 0.948 | 0.983
[CH3][Hg][Cl] | 1.05 | 0.848
CC(Oc1ccc(Oc2ccc(C(F)(F)F)cn2)cc1)C(=O)O (centres undefined) | 0.908 | 0.93
CC(C)=CC1C(C(=O)OC(C#N)c2cccc(Oc3ccccc3)c2)C1(C)C (mixture of isomers) | 0.893 | 0.988
Oc1cc(Cl)cc(Cl)c1 | 1.01 | 1
CCCC(Cn1cncn1)c1ccc(Cl)cc1Cl (centres undefined) | 1.02 | 0.915
CCOP(=S)(OCC)OP(=S)(OCC)OCC | 0.984 | 0.976
CCOC(=O)/C=C(C)/C=C/C[C@@H](C)CCCC(C)C | 1.09 | 0.972
CCOC(=O)COc1cc(-c2nn(C)c(OC(F)F)c2Cl)c(F)cc1Cl | 0.973 | 0.993
Cc1ccc2nc3sc(=O)sc3nc2c1 | 0.892 | 0.983
CC1(C)[C@H](C(=O)O[C@H](C#N)c2cccc(Oc3ccccc3)c2)[C@@H]1/C=C\C(=O)OC(C(F)(F)F)C(F)(F)F | 0.962 | 1.07
CCCN(CCC)c1c([N+](=O)[O-])cc(C(F)(F)F)cc1[N+](=O)[O-] | 1 | 1.04
CCCN(CCOc1c(Cl)cc(Cl)cc1Cl)C(=O)n1ccnc1 | 0.8 | 0.984
CNC(=O)c1cc(Cl)cc(C)c1NC(=O)c1cc(Br)nn1-c1ncccc1Cl | 0.957 | 0.99
CC(C)OP(=O)(OC(C)C)SCc1ccccc1 | 0.951 | 1
COP(=O)(OC)Oc1ccc(S(C)=O)c(C)c1 (centres undefined) | 1.01 | 1.01
C=CCNC(=O)c1c([Si](C)(C)C)sc(C)c1C | 1.03 | 1
COCC(=O)N(c1c(C)cccc1C)N1CCOC1=O | 0.994 | 1

Compound | growth AUC [1] | growth AUC [2]
CCCCN(CC)C(=O)SCCC | 1.03 | 0.996
O=P(O)(O)CCCl | 1.03 | 1.04
O=[N+]([O-])c1cc(C(F)(F)F)c(Cl)c([N+](=O)[O-])c1Nc1ncc(C(F)(F)F)cc1Cl | 0.989 | 0.822
C[C@@H](Oc1ccc(Oc2cnc3cc(Cl)ccc3n2)cc1)C(=O)O | 1.04 | 1.01
O=S1OC[C@@H]2[C@H](CO1)[C@]1(Cl)C(Cl)=C(Cl)[C@@]2(Cl)C1(Cl)Cl (some centres undefined) | 0.954 and 0.949 | 0.954 and 0.864
CCOCN(C(=O)CCl)c1c(C)cccc1CC | 1.01 | 1
COP(=S)(NC(C)C)Oc1ccccc1C(=O)OC(C)C (centres undefined) | 0.938 | 0.977
O=C(O)C(Cl)Cl | 1.02 | 1.02
CON(C)C(=O)Nc1ccc(Br)c(Cl)c1 | 0.957 | 0.956
Oc1c(Cl)ccc(Cl)c1Cl | 0.951 | 0.964
c1ccc(-c2ccccc2)cc1 | 1.02 | 0.993
COc1ccc(/C(=C/C(=O)N2CCOCC2)c2ccc(Cl)cc2)cc1OC | 1.06 | 0.987
CC(C)(C)c1cc([N+](=O)[O-])cc([N+](=O)[O-])c1O | 0.802 | 0.848
N#Cc1cc(Br)c(O)c(Br)c1 | 0.953 | 0.959
CCNP(=S)(OC)O/C(C)=C/C(=O)OC(C)C (centres undefined) | 1.05 | 0.99
CC(CCl)OP(=O)(OC(C)CCl)OC(C)CCl (mixture of isomers) | 0.967 | 1.01
CCOC(=O)CC(SP(=S)(OC)OC)C(=O)OCC (centres undefined) | 0.99 | 0.939
CCOC(=O)C(Cl)Cc1cc(-n2nc(C)n(C(F)F)c2=O)c(F)cc1Cl (centres undefined) | 1.03 | 1.03
CC1COC(Cn2cncn2)(c2ccc(Oc3ccc(Cl)cc3)cc2Cl)O1 (centres undefined) | 0.823 | 0.962
OCC1C(CO)C2(Cl)C(Cl)=C(Cl)C1(Cl)C2(Cl)Cl (centres undefined) | 0.953 | 0.82
CCCN(CC)CC1COC2(CCC(C(C)(C)C)CC2)O1 (centres undefined) | 1.03 | 0.96
COP(=O)(OC)O/C(=C\Cl)c1ccc(Cl)cc1Cl | 1.03 | 1
CC(C)Oc1cc(-n2nc(C(C)(C)C)oc2=O)c(Cl)cc1Cl | 0.931 | 0.971
Cc1cc(Cl)ccc1N=CN(C)C.Cl | 0.994 | 0.99
C[Si](Cn1cncn1)(c1ccc(F)cc1)c1ccc(F)cc1 | 0.853 | 0.988
